About 480 (40%) of roughly 1,200 compounds were called active. Another 29% or so got no clear call; they are omitted. This is one part of the list. Unmarked numbers belong to inactive results. Calls come from the whole dose curve; as a rule, active = well fitted inhibition curve with a large enough effect; inconclusive = small, poorly fitted or top-dose-only effect; inactive = no such curve, though single readings can be large or run the other way.

This note sets out measurements from PubChem BioAssay AID651558 (National Center for Advancing Translational Sciences (NCATS), 2012).
% is set by controls: 0 for no effect and ±100 for the full control effect; potency is the fitted concentration of half-maximal effect.

The test can be described thus: qHTS Assay to Find Inhibitors of Chronic Active B-Cell Receptor Signaling: Hit Validation in Primary Screen. Note: nearly all actives have a fitted effect of over 75% in size. The following applies: ABC-DLBCL IkB-luc/CBR ratio luminescence, 4 h; series mostly up to 46.1 µM; activity change, negative = inhibition: at the top concentration. A digest of the protocol: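 Concentration series (3 nM to 46 uM) tested on TMD8 cells induced with doxycycline for 4 h. Filter-corrected green (IkBa fusion) over red (unfused) luciferase signal; Data were normalised to 10 uM MG-132 and untreated cell wells.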
Background: Quantitative high-throughput screening tests each substance at several concentrations.
`CCN1C(=O)c2cccc3c(S(=O)(=O)Nc4ccccc4O)ccc1c23`: the “activity change, negative = inhibition” value is 94.3%.
For `COc1ccc(C2CC(c3ccncc3)=NN2c2ccc(S(N)(=O)=O)cc2)cc1` (configuration not stated), the “activity change, negative = inhibition” value is 112%.
In the case of `O=c1cc(-c2cccc(F)c2)[nH]c2ccccc12`, the Potency is 3.66 µM (active).
The same measure, in the same setting: the result for `CCCC1=Nc2cc(C(=O)NC3CCCCC3)ccc2Sc2ccc(C)cc21` reads 0.259 µM (active); that for `NC(=O)c1c(NC(=O)CSc2nc(N)cc(=O)[nH]2)sc2c1CCCC2`, 9.2 µM (active).
Regarding `COc1ccc(/C=N/Nc2nccnc2Cl)c(OC)c1`, the Potency was 23.1 µM (active).
Take `Cc1[nH]n(C(N)=S)c(=O)c1N=Nc1ccc([N+](=O)[O-])cc1Cl`: the “activity change, negative = inhibition” value is 65.2%.
Turning to `CCCCn1c(=O)c(F)cn(Cc2ccc(OC)c([N+](=O)[O-])c2)c1=O`, the “activity change, negative = inhibition” value is 28.8%.
Same read-out and setting: then `Cc1cccc(N(C)S(=O)(=O)c2ccc(-c3cc(C)no3)s2)c1`, with 65.2%.
Still for that read-out and setting: the result for `C[C@H]1C[C@@H]2[C@H]([C@@H](O)C[C@@]3(C)[C@H]2CC[C@]3(O)C(=O)CO)[C@@]2(C)C=CC(=O)C=C12` reads 47.4%; that for `CC(=O)[C@H]1CC[C@H]2[C@@H]3CCC4=CC(=O)CC[C@]4(C)[C@H]3CC[C@]12C`, -19.6%.
Consider `S=C(Nc1ccccn1)c1ccccn1`, for which the “activity change, negative = inhibition” value was -24%.
Consider `CC1=CC(C)(C)N(S(=O)(=O)c2ccc(C)cc2)c2ccccc21`, for which the Potency was 14.6 µM (active).
The same measure, in the same setting: then `CCOC(=O)C(C)N1C(=O)S/C(=C/c2ccc3c(c2)n(C)c(=O)n3C)C1=O` (configuration not stated), with 18.4 µM (active).
In the case of `CCN(CC)c1ccc(Nc2cc3n(c(=O)n2)CCc2cc(OC)c(OC)cc2-3)cc1`, the “activity change, negative = inhibition” value is -4.57%.
As for `Cc1ccc2nc(SCC(=O)Nc3cc(C(F)(F)F)ccc3N3CCOCC3)[nH]c2c1`, the Potency is 2.06 µM (active).
As to `COc1cc(OC)cc(C(=O)N[C@H](C(=O)Nc2nc3ccccc3[nH]2)C(C)C)c1`, the Potency is 1.84 µM (active).
With `CCOc1ccc2c(c1)OC(c1ccc(OC)cc1)(C(F)(F)F)NC2=O` (configuration not stated), the Potency was 11.6 µM (active).
On to `N#CC1=C2SCC(O)(c3ccccc3)N2C(=O)CC1c1cccs1` (configuration not stated), for which the Potency was 13 µM (active).
The same measure, in the same setting: then `Cc1ccc2[nH]c(-c3cccc(F)c3)cc(=O)c2c1`, with 4.11 µM (active).
For `CCCCC(=O)NC(=S)Nc1nnn(CCC)n1`, the “activity change, negative = inhibition” value was 35.1%.
On the same count and under the same terms, the result for `CCOc1cc(/C=N/O)ccc1OCc1ccccc1F` reads -15.1%.
`CCOC(=O)c1cnc(Nc2nc3ccccc3o2)nc1CSC(=S)N(CC)CC`: the “activity change, negative = inhibition” value was -0.925%.
Still for that read-out and setting: the result for `CC1=NN(C(N)=S)C(=O)C1N=Nc1ccccc1` (configuration not stated) reads 3.07%; that for `COc1cccc(CN2c3ccc(Br)cc3C(=O)CS2(=O)=O)c1`, 6.37%.
Consider `COC(=O)c1ccc(Oc2cc(C)nc(-n3nc(C)cc3C)n2)cc1`, for which the Potency is 3.26 µM (active).
`O=C(NN=C1CCCC1)c1[nH]c2ccc(Cl)cc2c1-c1ccccc1`: the Potency was 13 µM (active).
With `COc1cccc(/C=N/NC(=O)c2[nH]nc3c2CCc2ccccc2-3)c1O`, the Potency was 20.6 µM (active).
The same measure, in the same setting: the result for `CCN(CC)c1ccc(NC(=O)c2cc(OC)cc(OC)c2)c(C)c1` reads 6.51 µM (active); that for `O=S1(=O)C=C(Sc2nc3cc(Cl)ccc3o2)c2ccccc21`, 16.4 µM (active).
Regarding `CC/C(=N/Nc1ccc(Cl)cc1)c1cnnc(SC)n1`, the “activity change, negative = inhibition” value was 42.6%.
Turning to `COc1ccc(C2=NN(C(C)=O)C(c3cccs3)C2)cc1OC` (configuration not stated), the “activity change, negative = inhibition” value is 31.9%.
`COc1cc2nc(=S)n3[nH]c(CCn4nc(C)cc4C)nc3c2cc1OC`: the “activity change, negative = inhibition” value was 34.6%.
For `O=C(c1ccc(Br)cc1)c1cc([N+](=O)[O-])ccc1N1CCCCC1`, the Potency is 2.31 µM (active).
As for `COc1ccc(NC(=S)N/N=C/c2ccc(F)cc2)cc1OC`, the “activity change, negative = inhibition” value is -3.66%.
On the same count and under the same terms, then `CCOc1ccc2nc(N3C(=O)CNC3=S)sc2c1`, with 58.1%.
Take `CCN(CC)c1ccc2cc(-c3nc4ccccc4n3C)c(=O)oc2c1`: the Potency was 0.58 µM (active).
Regarding `CCn1c(SCC(=O)c2ccc(Cl)cc2)nnc1C(C)C`, the “activity change, negative = inhibition” value was -2.9%.
Same read-out and setting: the result for `C=CCn1c(O)c(N=NC(=S)Nc2ccccc2C)c2cc(S(=O)(=O)N3CCOCC3)ccc21` reads -8.84%.
Take `COc1cc(OC)cc(C(=O)NCc2cc(C)nc3ccccc23)c1`: the “activity change, negative = inhibition” value was -13.4%.
Take `COc1ccc(NC(=O)CSc2nc(N)c(C(=O)Nc3ccc(N(C)C)cc3)s2)cc1`: the “activity change, negative = inhibition” value is -13.4%.
`N#CC1=C(N)Oc2cc(N)ccc2C1c1cccc(Br)c1` (configuration not stated): the Potency was 4.11 µM (active).
`Cc1ccccc1C1=NC(C(F)(F)F)(C(F)(F)F)c2c(n(C)c(=O)n(C)c2=O)N1`: the “activity change, negative = inhibition” value was -19.6%.
On to `CCOC(=O)C(C)Oc1cccc2c(=O)n(CC(=O)NCc3ccc(F)cc3)ccc12` (configuration not stated), for which the Potency was 2.59 µM (active).
On the same count and under the same terms, the result for `COc1ccc(-c2c(-c3cc(OC)c(OC)c(OC)c3)noc2C)cn1` reads 20.6 µM (active); that for `Cc1cc(C)c(S(=O)(=O)Nc2ccc3c4c(cccc24)CC3)c(C)c1`, 1.16 µM (active).
On to `ClC(Cl)(Cl)c1nc2ccccc2n2nncc12`, for which the Potency was 18.4 µM (active).
On the same count and under the same terms, the result for `NCCNC(=O)Cc1cccc(NC(=O)Cc2ccc(Nc3ncnc4c3ncn4[C@@H]3O[C@H](CO)[C@@H](O)[C@H]3O)cc2)c1` reads 1.46 µM (active).
For the compound `O=C1CC(c2ccccc2)Cc2nc3ncnn3cc21` (configuration not stated), the “activity change, negative = inhibition” value is -0.669%.
`O=[N+]([O-])c1ccccc1S(=O)(=O)Nc1cccc2cccnc12`: the Potency was 13 µM (active).
On the same count and under the same terms, the result for `O=C(CCl)Nc1cccc(S(=O)(=O)NC2=NCCC2)c1` reads 13 µM (active).
For the compound `Cc1ccc(/C=N/NC(=O)COc2ccccc2-c2ccccc2)cc1`, the Potency was 0.291 µM (active).
Still for that read-out and setting: the result for `Cc1cccc(NS(=O)(=O)c2ccc(-c3cnc(C4CC4)o3)cc2)c1C` reads 0.92 µM (active); that for `CCC1=Nc2cc(C(=O)NCc3ccco3)ccc2Sc2ccccc21`, 20.6 µM (active).
Take `COc1ccc(OC)c(C2CC(=O)c3c([nH]c(C(=O)OC(C)C)c3C)C2)c1` (configuration not stated): the Potency is 1.64 µM (active).
Still for that read-out and setting: the result for `CCOC(=O)c1[nH]c(C)c(C(=O)N2CCc3ccccc32)c1C` reads 4.61 µM (active).
In the case of `CCCc1nc([N+](=O)[O-])c(S(=O)(=O)c2ccccc2)n1CC(C)C`, the Potency was 16.4 µM (active).
On to `COc1ccc(S(=O)(=O)Nc2cc3c(C(C)=O)c(C)oc3c3ccccc23)cc1`, for which the Potency was 2.06 µM (active).
As for `COc1ccccc1C1CC(=O)Nc2cc3c(cc21)OCCO3` (configuration not stated), the Potency is 16.4 µM (active).
The same measure, in the same setting: the result for `CCCC1=Nc2cc(C(=O)NCCCOC(C)C)ccc2Sc2ccccc21` reads 20.6 µM (active).
`CN(C)NC(=S)NC(=O)C12CC3CC(CC(C3)C1)C2`: the “activity change, negative = inhibition” value is -2.28%.
Regarding `Cc1[nH]n(C(N)=S)c(=O)c1N=Nc1ccc2ccccc2c1`, the “activity change, negative = inhibition” value is -7.55%.
On the same count and under the same terms, the result for `COc1ccc(N2CC(C(=O)N3CCC(c4nc5ccccc5[nH]4)CC3)CC2=O)cc1` (configuration not stated) reads -2.79%.
Take `O=C1N/C(=N/N=C/c2ccccc2O)SC1Cc1ccc(F)cc1` (configuration not stated): the Potency is 9.2 µM (active).
Turning to `Cc1cc(=O)[nH]c2ccc(S(=O)(=O)Nc3ccc(O)cc3)cc12`, the “activity change, negative = inhibition” value was -19.3%.
As for `S=C(Nc1ccccc1Cl)N(Cc1ccccc1)Cc1ccccn1`, the “activity change, negative = inhibition” value was -2.47%.
For `COc1ccc(NC(=O)/C(C#N)=C\c2cc(C)n(-c3ccc4c(c3)OCO4)c2C)cc1`, the Potency is 2.31 µM (active).
Take `COc1ccc(OC)c(Nc2c3c(nc4ccccc24)CCC3)c1`: the Potency is 14.6 µM (active).
On to `CCOC(=O)N1CCC(NC(=O)CS(=O)(=O)Cc2nc(-c3ccccc3C)oc2C)CC1`, for which the “activity change, negative = inhibition” value was -13.5%.
Consider `Cc1ccc(NS(=O)(=O)c2cc(-c3n[nH]c(=O)c4ccccc34)ccc2C)cc1`, for which the Potency was 18.4 µM (active).
For `CN(C)c1ccc(-c2nn3c(-c4ccccc4Cl)nnc3s2)cc1`, the Potency was 2.91 µM (active).
Still for that read-out and setting: the result for `Cc1ccc(/C=N/NC(=O)c2cc(-c3ccncc3)nc3ccccc23)o1` reads 5.17 µM (active); that for `CCOc1ccc(C(=O)c2cc([N+](=O)[O-])ccc2N2CCOCC2)cc1`, 0.116 µM (active); that for `O=C(N/N=C/c1ccc([N+](=O)[O-])o1)c1cc(-c2ccc(-c3ccccc3)cc2)nc2ccccc12`, 4.61 µM (active).
Consider `C=CCNC(=S)NN=C1CCCCCCC1`, for which the “activity change, negative = inhibition” value is -10.4%.
For `COc1ccc(C2=Nn3c(nnc3C3CCCCC3)SC2)cc1OC`, the Potency is 2.31 µM (active).
`O=C(Cc1n[nH]c(=O)c2ccccc12)OCC(=O)c1ccc2c(c1)OCCO2`: the Potency was 20.6 µM (active).
As for `CC(/C=N/NC(=O)c1cc(-c2ccncc2)nc2ccccc12)=C\c1ccco1`, the Potency is 1.64 µM (active).
Same read-out and setting: the result for `COc1cc2c(c(OC)c1OC)-c1ccc(N(C)CC(OC)OC)c(=O)cc1[C@@H](NC(C)=O)CC2` reads 5.8 µM (active).
Take `CCOc1ccc(NC(=S)N(CCc2c(C)[nH]c3ccccc23)Cc2cccnc2)cc1`: the “activity change, negative = inhibition” value is -24%.
On the same count and under the same terms, then `CCOc1ccc2nc(NS(=O)(=O)Cc3ccccc3)sc2c1`, with 59.6%.
Turning to `CNCc1ccccc1Sc1ccc(O)c(O)c1`, the Potency was 23.1 µM (active).
For the compound `Cc1cc(C)c2nc(SCC(=O)N3CC(=O)Nc4ccccc43)c(C#N)cc2c1`, the Potency is 3.66 µM (active).
As to `COc1ccc(C(=O)N[C@H](C(=O)Nc2nc3ccccc3[nH]2)C(C)C)cc1`, the Potency is 5.8 µM (active).
On the same count and under the same terms, then `O=C(Nc1nc2c(F)cc(F)cc2s1)c1ccccn1`, with 13 µM (active).
Same read-out and setting: the result for `CCOC(=O)c1c(C)c(C(=O)OCC)n(C)c1C` reads 6.51 µM (active); that for `COc1cccc(-c2nnc(Nc3nc4c(F)cccc4s3)o2)c1`, 0.326 µM (active).
Take `CCOC(=O)c1[nH]c(C)c(C(=O)OCC)c1C`: the Potency is 18.4 µM (active).
With `COc1ccc(C(=O)n2c(-c3ccco3)nc3ccccc32)cc1`, the Potency is 18.4 µM (active).
On the same count and under the same terms, the result for `CCn1c2ccccc2c2cc(NC(=O)c3cc(OC)cc(OC)c3)ccc21` reads 2.06 µM (active).
As to `O=S1(=O)[C@H]2C[C@H](CO)O[C@@]2(CO)CN1Cc1ccc(-c2cccc(Cl)c2)cc1`, the “activity change, negative = inhibition” value was -24.2%.
For the compound `S=C(NCCN1CCOCC1)N/N=C/c1cccs1`, the “activity change, negative = inhibition” value is -5.86%.
